This is a sample that favours compounds with a hit; in the whole collection about 4.6% have one here.
D1 antagonist: blocks dopamine activation of the human D1 receptor. P21728. HEK293 TREx D1 cells, calcium flux, dopamine EC80; hits give low values. activity change, negative = inhibition, % at 10 µM. 3.2% of 360,000 active. AID 504652; in the data active = activity change below about -30%; note: % is set by controls: 0 for no effect and ±100 for the full control effect
Target sequence (P21728 whole entry, looked up): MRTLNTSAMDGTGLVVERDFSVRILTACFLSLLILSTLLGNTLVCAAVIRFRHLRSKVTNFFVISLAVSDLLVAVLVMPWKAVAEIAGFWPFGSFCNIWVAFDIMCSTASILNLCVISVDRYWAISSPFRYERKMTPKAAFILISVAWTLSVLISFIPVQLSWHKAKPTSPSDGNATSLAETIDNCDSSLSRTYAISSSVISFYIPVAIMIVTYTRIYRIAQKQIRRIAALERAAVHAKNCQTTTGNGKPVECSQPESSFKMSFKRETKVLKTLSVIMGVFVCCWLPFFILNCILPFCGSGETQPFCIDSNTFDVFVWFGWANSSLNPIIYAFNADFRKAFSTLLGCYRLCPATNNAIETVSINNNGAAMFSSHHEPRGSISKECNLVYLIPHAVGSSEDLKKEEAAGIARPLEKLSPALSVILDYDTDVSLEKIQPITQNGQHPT
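Inducible Hek293 Trex D1 cells (tetracycline, overnight, 30 C). Calcium dye 30–90 min RT. Antagonist mode: EC80 dopamine added after 180 s compound read.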
TRHR enhancer-1: TRH receptor (human) allosteric enhancement. enhancement, % at 2 µM. 0.66% of 360,000 active. TRHR cells, fluo-8 calcium fluorescence, EC20 TRH enhancement. P34981; in the data active = enhancement above about 30%; note: 0% is about no effect
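TRHR-expressing cells loaded with fluo-8 calcium dye were read kinetically (ex 480/em 530) during compound addition, then stimulated with an EC20 of TRH (10 nM final). Enhancement of the Gq-mediated intracellular calcium response was scored.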
D1 PAM: human D1 dopamine receptor positive modulation. P21728. HEK293 TREx D1 cells, calcium flux, dopamine EC20 potentiation. potentiation, % at 10 µM. 0.036% of 360,000 active. AID 504651; in the data active = potentiation above about 30%; note: 0% is about no effect
D1 ag: activates the human D1 dopamine receptor; P21728; HEK293 T-REx D1 cells, calcium flux, agonist mode; activation, % at 2 µM; 1% of 360,000 active; AID 504660; in the data active = activation above about 30%; note: 0% is about no effect
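Tetracycline-induced HEK293 TREx D1 cells, force-coupled to calcium signalling, were dye-loaded with a no-wash calcium kit. Compound was pin-added after a 10 s baseline. Fluorescence was read kinetically at 1 cycle/s for 180 s, with calcium rises flagged as agonism.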
TRHR agonist-1: TRH receptor (human) agonism; 0.18% of 360,000 active; TRHR cells, calcium flux fluo-8, FDSS agonist mode; activation, % at 2 µM; P34981; AID 493084; in the data active = activation above about 30%; note: 0% is about no effect
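TRHR-expressing cells, plated overnight in medium with 10% serum, were loaded with fluo-8 calcium dye at room temperature. After a 10 s baseline, library compound was pin-added and calcium release was recorded kinetically (ex 480/em 530) as agonist response.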
TRHR enhancer-2: confirmation of human TRH receptor allosteric enhancers; activity change, negative = inhibition, % at 46.1 µM; shares compounds with TRHR enhancer-1; 970 tested, under 10 active; TRH receptor cell assay, enhancer confirmation qHTS;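 note: compound effect scored on response to added TRH at EC20 of 10 nM; 0% is about no effect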
TRHR agonist-2: human TRH receptor agonism confirmation | AID 493078 | shares compounds with TRHR enhancer-1 | Potency, µM (doses to about 46.1 µM), inactives show at the highest dose activation, hits mostly activators | TRHR-expressing cells, agonist activation read-out | 8% of 970 active; note: potency is the fitted concentration of half-maximal effect; 0% is about no effect; nearly all actives have a fitted effect of over 75% in size
The depositor's hits bear a star; ? = inconclusive; . = no result given. Unless noted, calls come from the whole dose curve; as a rule, active = well fitted curve in the direction sought with a large enough effect; inconclusive = small, poorly fitted or top-dose-only effect, or another doubt; inactive = no such curve, though single readings can be large; an effect the other way counts as inactive or inconclusive.

SMILES	D1 antagonist	TRHR enhancer-1	D1 PAM	D1 ag	TRHR agonist-1	TRHR enhancer-2	TRHR agonist-2
O=C(NC1CCCCCC1)C1CCN(S(=O)(=O)c2ccc(F)cc2)CC1	-4	-3	4	2	0	.	.
Cc1c(C)c2cc3c(C)coc3cc2oc1=O	-20	41*	-4	2	0	-8	-1%
CCOCCCNC(=O)c1ccc2c(=O)n(CCc3ccc(OC)c(OC)c3)c(=O)[nH]c2c1	-6	-6	-1	2	0	.	.
NC(=O)c1cc2ccccc2oc1=NCc1ccccc1	11	0	-1	-1	0	.	.
O=C(N/N=C/c1c(O)n(-c2ccc(Cl)cn2)c(=O)c2ccccc12)c1ccncc1	-6	6	-9	45*	38*	11	21µM*
CNC(=O)CN(C)S(=O)(=O)c1ccc(OC)c(Cl)c1	3	75*	-2	0	0	-4	-1%
CCc1ccc(CNC(=O)c2ccc(-n3c(C)cc4c3CCC(C)C4)cc2)cc1 (stereo unspecified)	-9	5	3	0	-1	.	.
O=C(CSC(=S)N1CCOCC1)Nc1ncc2c(n1)CCCC2=O	-5	-5	-4	0	0	.	.
COc1cc(C(=O)NCCOc2ccc(F)cc2)c(Br)c(OC)c1OC	-55*	7	4	1	-4	.	.
COc1ccc(N2CCN(CC(=O)N3c4ccccc4CC3C)CC2)cc1 (stereo unspecified)	5	41*	-3	2	0	?	1%
O=C(COc1ccc(Br)cc1)OCCN1CCCCC1	5	0	-3	2	30*	-6	1%
Cc1cc(C)c(OCC(=O)Nc2ccc(S(=O)(=O)N3CCOCC3)cc2)c(C)c1	-2	41*	-2	28	1	-9	1%
Cc1ccc(C)c(NC(=O)C(CC(=O)O)C2CCCO2)c1 (stereo unspecified)	1	-2	-5	1	0	.	.
Cc1ccccc1NC(=O)COC(=O)c1cccnc1	-16	-2	6	3	0	.	.
Cc1ccc(NC(=O)C2CSC3(C)CCC(=O)N23)cc1S(=O)(=O)N1CCOCC1 (stereo unspecified)	2	9	.	7	0	.	.
COc1ccc(OC)c(CNC(=O)C2CCN(c3nc4ccccc4nc3C(F)(F)F)CC2)c1	-9	1	-4	1	0	.	.
